{"source": "PubChem BioAssay (NCATS)", "note": "Records with an inconclusive call do not appear. The source made the active and inactive calls. Calls come from the whole dose curve; as a rule, active = well fitted inhibition curve with a large enough effect; inconclusive = small, poorly fitted or top-dose-only effect; inactive = flat fitted curve, though single readings scatter. % is set by controls: 0 for no effect and ±100 for the full control effect; potency is the fitted concentration of half-maximal effect."}
{"molecular_target": "Dual specificity protein kinase CLK4 (Homo sapiens) (UniProt Q9HAZ1)", "sequence (Q9HAZ1 whole entry, looked up)": "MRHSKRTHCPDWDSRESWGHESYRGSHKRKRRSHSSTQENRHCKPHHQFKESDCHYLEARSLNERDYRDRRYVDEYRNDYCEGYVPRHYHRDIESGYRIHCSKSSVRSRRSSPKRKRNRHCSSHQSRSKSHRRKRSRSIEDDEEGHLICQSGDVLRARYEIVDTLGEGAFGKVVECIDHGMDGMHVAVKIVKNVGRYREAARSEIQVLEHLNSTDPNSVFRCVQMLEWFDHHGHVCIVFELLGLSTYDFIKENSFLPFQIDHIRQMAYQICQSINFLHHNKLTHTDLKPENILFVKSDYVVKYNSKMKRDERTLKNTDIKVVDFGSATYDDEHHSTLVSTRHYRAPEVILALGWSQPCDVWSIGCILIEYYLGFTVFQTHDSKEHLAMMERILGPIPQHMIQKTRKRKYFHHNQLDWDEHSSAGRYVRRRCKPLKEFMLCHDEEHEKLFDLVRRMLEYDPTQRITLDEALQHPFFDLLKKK", "test": "qHTS Assay for Inhibitors of CDC-like Kinase 4 (ADP-FP Assay) (AID 1795); note: nearly all actives have a fitted effect of over 60% in size", "conditions": "Transcreener ADP fluorescence polarization; series mostly up to 50 µM; activity change, negative = inhibition: at the top concentration", "procedure,_shortened": "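Recombinant Clk4 (6.25 nM) phosphorylated 100 uM RS repeat peptide with 1 uM ATP in 25 mM Tris pH 7.5, 10 mM MgCl2, 0.5 mM EGTA, 2.5 mM DTT, 0.01% Triton X-100 for 1 h. ADP was detected by Transcreener ADP2 competitive fluorescence polarization after 30 min at room temperature.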"}
{"smiles": "FC(F)(F)c1ccccc1-c1nccc(NCc2cccs2)n1", "activity change, negative = inhibition": "6.38% (inactive)"}
{"smiles": "CN1CCN(c2ncc3ncc(=O)n(C[C@H]4CCCO4)c3n2)CC1", "activity change, negative = inhibition": "-1.12% (inactive)"}
{"smiles": "COCCn1c(=O)c(-c2cccc(C#N)c2)nc2cnc(Oc3ccccc3)nc21", "activity change, negative = inhibition": "5.44% (inactive)"}
{"smiles": "CS(=O)(=O)Nc1cccc(-c2ccc3ncnc(Nc4ccccc4)c3c2)c1", "Potency": "14100 nM (active)"}
{"smiles": "FC(F)(F)c1ccccc1-c1nc(NCc2cccs2)c2ccccc2n1", "activity change, negative = inhibition": "-6.2% (inactive)"}
{"smiles": "c1ccc(CNc2ncnc3ccc(-c4cccnc4)cc23)cc1", "Potency": "2240 nM (active)"}
{"smiles": "COc1ccc(-c2nc3cnc(N4CCN(C)CC4)nc3n(Cc3cccs3)c2=O)cc1", "activity change, negative = inhibition": "8.35% (inactive)"}
{"smiles": "COCCn1c(=O)cnc2cnc(Nc3cccc(OC)c3)nc21", "Potency": "1260 nM (active)"}
{"smiles": "COCCn1c(=O)cnc2cnc(Nc3ccccc3)nc21", "Potency": "2820 nM (active)"}
{"smiles": "CN1CCN(c2ncc3nc(-c4cc(F)cc(F)c4)c(=O)n(CCc4ccccc4)c3n2)CC1", "activity change, negative = inhibition": "10.2% (inactive)"}
{"smiles": "O=c1c(-c2ccc(Cl)cc2)nc2cnc(N3CCNCC3)nc2n1Cc1cccs1", "activity change, negative = inhibition": "3.51% (inactive)"}
{"smiles": "O=c1c(-c2ccc(F)cc2)nc2cnc(N3CCNCC3)nc2n1C1CC1", "activity change, negative = inhibition": "2.23% (inactive)"}
{"smiles": "COc1ccc(-n2c(=O)c(-c3ccc(Cl)cc3)nc3cnc(N4CCNCC4)nc32)cc1", "activity change, negative = inhibition": "11.6% (inactive)"}
{"smiles": "COCCNc1ncnc2ccc(-c3cccc(OC)c3)cc12", "Potency": "501 nM (active)"}
{"smiles": "O=c1c(-c2ccc(Cl)cc2)nc2cnc(N3CCOCC3)nc2n1-c1ccccc1", "activity change, negative = inhibition": "12.9% (inactive)"}
{"smiles": "CN(C)c1ncc2nc(-c3ccc(F)cc3)c(=O)n(Cc3ccc(F)cc3)c2n1", "activity change, negative = inhibition": "9.97% (inactive)"}
{"smiles": "COc1ccc(-c2nc3cnc(Oc4ccccc4)nc3n(CCC#N)c2=O)cc1", "activity change, negative = inhibition": "0.23% (inactive)"}
{"smiles": "COc1cccc(Nc2ncc3nc(CCc4ccccc4)c(=O)n(C)c3n2)c1", "activity change, negative = inhibition": "-0.0766% (inactive)"}
{"smiles": "Cc1nc2cncnc2n(C2CC2)c1=O", "activity change, negative = inhibition": "1.45% (inactive)"}
{"smiles": "COc1ccc2[nH]cc(CCNc3ncnc4ccc(-c5cccnc5)cc34)c2c1", "Potency": "3160 nM (active)"}
{"smiles": "Cn1c(=O)c(-c2ccc(Cl)cc2)nc2cnc(N3CCOCC3)nc21", "activity change, negative = inhibition": "8.27% (inactive)"}
{"smiles": "CN(C)c1ncc2nc(-c3ccccc3)c(=O)n(Cc3ccc(F)cc3)c2n1", "activity change, negative = inhibition": "4.39% (inactive)"}
{"smiles": "COc1ccc(Oc2ncc3nc(-c4ccc(Cl)cc4)c(=O)n(C[C@H]4CCCO4)c3n2)cc1", "activity change, negative = inhibition": "12.1% (inactive)"}
{"smiles": "COc1ncc2nc(-c3ccc(F)cc3)c(=O)n(C)c2n1", "activity change, negative = inhibition": "10.3% (inactive)"}
{"smiles": "CN1CCN(c2ncc3nc(-c4cc(F)cc(F)c4)c(=O)n(Cc4cccs4)c3n2)CC1", "activity change, negative = inhibition": "9.81% (inactive)"}
{"smiles": "CCNc1ncc2nc(-c3ccccc3)c(=O)n(Cc3cccs3)c2n1", "activity change, negative = inhibition": "5.59% (inactive)"}
{"smiles": "CN1CCN(c2ncc3nc(-c4ccc(Cl)cc4)c(=O)n(-c4ccccc4)c3n2)CC1", "activity change, negative = inhibition": "12.4% (inactive)"}
{"smiles": "CN1CCN(c2ncc3nc(-c4ccc(F)cc4)c(=O)n(Cc4cccs4)c3n2)CC1", "activity change, negative = inhibition": "12.7% (inactive)"}
{"smiles": "CNc1nc(-c2ccccc2CN(C)C)nc2ccccc12", "activity change, negative = inhibition": "2.68% (inactive)"}
{"smiles": "COCCNc1ncnc2ccc(-c3cccnc3)cc12", "Potency": "10000 nM (active)"}
{"smiles": "COc1cccc(Cn2c(=O)c(-c3cccc(C#N)c3)nc3cnc(N4CCN(C)CC4)nc32)c1", "activity change, negative = inhibition": "12.6% (inactive)"}
{"smiles": "COc1cccc(Cn2c(=O)c(-c3cc(F)cc(F)c3)nc3cnc(N(C)C)nc32)c1", "activity change, negative = inhibition": "6.22% (inactive)"}
{"smiles": "COc1cccc(Cn2c(=O)c(-c3cc(F)cc(F)c3)nc3cnc(N4CCN(C)CC4)nc32)c1", "activity change, negative = inhibition": "4.78% (inactive)"}
{"smiles": "COc1cccc(Nc2ncc3nc(C)c(=O)n(Cc4cccs4)c3n2)c1", "activity change, negative = inhibition": "-1.12% (inactive)"}
{"smiles": "CN1CCN(c2cc(-c3ccoc3)ncn2)CC1", "activity change, negative = inhibition": "-9.57% (inactive)"}
{"smiles": "CN(C)c1ncnc2ccc(-c3ccoc3)cc12", "Potency": "178 nM (active)"}
{"smiles": "CCNc1ncc2nc(-c3cn(C)c4ccccc34)c(=O)n(Cc3cccc(OC)c3)c2n1", "activity change, negative = inhibition": "10.7% (inactive)"}
{"smiles": "COc1ccc(-c2nc3cnc(Oc4cccc(Cl)c4)nc3n(C3CC3)c2=O)cc1", "activity change, negative = inhibition": "6.2% (inactive)"}
{"smiles": "COc1ncc2nc(-c3cccs3)c(=O)n(CCc3ccccc3)c2n1", "activity change, negative = inhibition": "5.1% (inactive)"}
